RE007 growth inh = less growth of the S. pombe RE007 Vpr strain | S. pombe RE007 Vpr strain, BacTiter-Glo ATP luminescence, 24 h | Potency, µM (doses to about 92.2 µM), usual class: inhibitors | 0.21% of 360,000 active | AID 651644; active = well fitted falling curve with a large enough effect; inconclusive = small, poorly fitted or top-dose-only effect; inactive = no such curve, though single readings can be large or run the other way; also: nearly all actives have a fitted effect of over 50% in size
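Fission yeast RE007 carrying one integrated HIV-1 vpr copy, seeded at OD 0.01 in PMG+AL medium with 23 nL pinned compound. Grown 24 h at 30 degrees; viability read by BacTiter-Glo luminescence after 5 min.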
Cycloheximide cs = counter-screen for Shiga toxin inhibitors: cycloheximide protein synthesis inhibition; cell reporter, cycloheximide protein synthesis inhibition counterscreen; max response, %; 12% of 300,000 active; in the data active = max response mostly above about 13%, no sharp cut-off; inactive = mostly below about 14%; also: read at 38.3 µM for the half of the compounds with a filed dose
Tb PYK inh = blocks Trypanosoma brucei pyruvate kinase; Potency, µM (series often up to 76.8 µM), usual class: inhibitors; 0.12% of 410,000 active; AID 624173; Q57TT1; TbPYK enzyme, Kinase-Glo Plus ATP luminescence, 45 min; also: nearly all actives have a fitted effect of over 50% in size
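Enzyme and substrate buffer are dispensed first and compound is pin-transferred. ADP at 130 uM final then starts the reaction, which runs 45 min at room temperature. Detection reagent is added for 10 min before luminescence is imaged.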
Giardia FBPA inh = blocks Giardia fructose-bisphosphate aldolase activity. Potency, µM (series often up to 59.6 µM), actives largely listed as inhibitors. 0.71% of 290,000 active. A8B2U2. AID 2451. purified Giardia FBPA; also: nearly all actives have a fitted effect of over 55% in size
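Giardia FBPA (40 nM reagent) was preincubated 10 min at RT with compound (up to 57.5 uM final), then substrate plus GAPDH/TPI/NAD/arsenate coupling system with diaphorase/resazurin was added; resorufin fluorescence (525/598 nm) was read after 20 min.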
Shiga toxin inh = inhibitors of Shiga toxin in Vero cells | 9.2% of 290,000 active | Vero cells, Shiga toxin protein synthesis inhibition reporter | inhibition, % at 38.7 µM | AID 2315; in the data active = inhibition mostly above about 28%, no sharp cut-off; inactive = mostly below about 43%
LmPK inh = LmPK (Leishmania mexicana) enzyme inhibition; 0.37% of 290,000 active; AID 1721; Potency, µM (titrated, usually from 57.5 µM), usual class: inhibitors; Q27686; purified LmPK, Kinase-Glo ATP luminescence, 1 h
Target sequence (Q27686 whole entry, looked up): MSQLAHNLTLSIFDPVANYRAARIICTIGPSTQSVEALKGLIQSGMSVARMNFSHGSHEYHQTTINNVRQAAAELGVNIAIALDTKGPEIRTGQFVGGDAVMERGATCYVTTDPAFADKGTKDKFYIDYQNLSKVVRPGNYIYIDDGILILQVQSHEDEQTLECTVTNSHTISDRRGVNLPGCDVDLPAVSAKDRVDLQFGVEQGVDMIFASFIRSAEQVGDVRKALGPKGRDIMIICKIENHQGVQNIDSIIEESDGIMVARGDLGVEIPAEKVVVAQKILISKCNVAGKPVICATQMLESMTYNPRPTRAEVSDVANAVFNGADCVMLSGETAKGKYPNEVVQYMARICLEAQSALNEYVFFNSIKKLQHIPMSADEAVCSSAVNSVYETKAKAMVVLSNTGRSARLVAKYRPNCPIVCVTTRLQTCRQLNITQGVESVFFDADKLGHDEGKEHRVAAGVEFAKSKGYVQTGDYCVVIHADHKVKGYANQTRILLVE
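In 50 mM imidazole pH 7.2 with 7 mM MgCl2, LmPK (0.1 nM) turned over PEP (0.5 mM) and ADP (0.1 mM) for 1 h at room temperature. Luciferase read-out of ATP.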
A number is an active result; [ ] = another dose, or the depositor's remark. The full list was thinned out, with hits kept by preference. Unless noted, calls follow the shape of the dose curve; as a rule, active = well fitted curve in the direction sought with a large enough effect; inconclusive = small, poorly fitted or top-dose-only effect, or another doubt; inactive = no such curve, though single readings can be large; an effect the other way counts as inactive or inconclusive.

For CC1(C)C(=O)C(c2ccccc2)=C2CN3C(=O)N(CCc4ccccc4)C(=O)C3(Cc3ccccc3)C=C21 (stereo not drawn) the results were Giardia FBPA inh inactive.
CCCC(=O)Nc1ccc(NC(=O)c2ccccc2F)cn1 was read as RE007 growth inh inactive, Cycloheximide cs 16, Tb PYK inh inactive, Giardia FBPA inh inactive, Shiga toxin inh inactive and LmPK inh inactive.
Screening CCOc1cc(CNC(=O)C2COc3ccccc3C2)cc(OCC)c1OCC (stereo not drawn) returned Tb PYK inh inactive.
`NC(=O)Cn1nnc(-c2ccc(C(F)(F)F)cc2)n1` gave RE007 growth inh inactive, Cycloheximide cs inactive, Tb PYK inh inactive, Giardia FBPA inh inactive, Shiga toxin inh 32 and LmPK inh inactive.
For O=C(O)c1ccc(N/N=C/c2ccc(-c3cc(Cl)ccc3Cl)o2)cc1 the results were RE007 growth inh inactive, Cycloheximide cs 81.4, Tb PYK inh inactive, Giardia FBPA inh inactive, Shiga toxin inh 112.1 and LmPK inh inactive.
Screening Cc1nc(N)sc1-c1csc(NCc2ccccc2)n1 returned RE007 growth inh inactive, Cycloheximide cs inactive, Tb PYK inh inactive, Giardia FBPA inh inactive, Shiga toxin inh inactive and LmPK inh inactive.
Screening COc1ccc(-c2nc(Cn3c(SCc4ccccc4F)nc4cccnc43)c(C)o2)cc1 returned Tb PYK inh inactive.
For Cc1cc(/C=N/n2cnnc2)c(C)n1-c1ccc(OCc2ccc(Cl)cc2)cc1 the results were RE007 growth inh inactive, Cycloheximide cs 51.6, Tb PYK inh inactive, Giardia FBPA inh inactive, Shiga toxin inh 92.5 and LmPK inh inactive.
Screening O=C(O)c1ccc(COc2ccc3c(c2)CCC3)cc1 returned RE007 growth inh inactive, Cycloheximide cs 25.5, Tb PYK inh inactive, Giardia FBPA inh inconclusive, Shiga toxin inh 54.2 and LmPK inh inactive.
For O=C(Nc1ccc(F)cc1)c1cc2ccccc2o1 the results were RE007 growth inh inactive, Cycloheximide cs 46, Tb PYK inh inactive, Giardia FBPA inh inactive, Shiga toxin inh 58 and LmPK inh inactive.
CC(=O)Nc1cccc(/C(C)=N/NC(=O)c2ccc3c(c2)OCO3)c1 was read as RE007 growth inh inactive, Cycloheximide cs 26, Tb PYK inh inactive, Giardia FBPA inh inactive, Shiga toxin inh inactive and LmPK inh inactive.
Nc1c(C(=O)Nc2ccccc2)nnn1-c1ccc2c(c1)OCCO2 was read as RE007 growth inh inactive, Cycloheximide cs 34, Tb PYK inh inactive, Giardia FBPA inh inactive, Shiga toxin inh 74 and LmPK inh inactive.
`Cn1c(-c2ccc(F)cc2)cnc1SCC(=O)N1CCCCC1` gave RE007 growth inh inactive, Cycloheximide cs 33.4, Tb PYK inh inactive, Giardia FBPA inh inactive, Shiga toxin inh inactive and LmPK inh inactive.
`CC1CN=C(N(C(=O)Nc2ccccc2)C(C)c2ccccc2)S1` (stereo not drawn) gave RE007 growth inh inactive, Cycloheximide cs 13.3, Tb PYK inh inactive, Giardia FBPA inh inactive, Shiga toxin inh inactive and LmPK inh inactive.
For CC(C)Cn1c(-c2csc3c2CCCC3)n[nH]c1=S the results were RE007 growth inh inactive, Cycloheximide cs inactive, Tb PYK inh inconclusive, Giardia FBPA inh inactive, Shiga toxin inh inactive and LmPK inh 10µM.
`O=C1CN(C(=O)COC(=O)CCC(=O)c2ccc(Cl)cc2)c2ccccc2N1` gave RE007 growth inh inactive and Tb PYK inh inactive.
Cc1cc(C)nc(N2N=C(c3ccccc3)CC2=O)n1 was read as RE007 growth inh inactive, Cycloheximide cs inactive, Tb PYK inh inactive, Giardia FBPA inh inactive, Shiga toxin inh inactive and LmPK inh inactive.
For Cc1ccc(CN2CCSc3ccc(C(=O)Nc4ccc(C)cc4)cc32)cc1 the results were Tb PYK inh inactive.
For Cc1ccccc1Nc1nc(N)nc(COc2ccc(C#N)cc2)n1 the results were RE007 growth inh inactive, Cycloheximide cs inactive, Tb PYK inh inactive, Giardia FBPA inh inactive, Shiga toxin inh inactive and LmPK inh inactive.
`COc1cccc2c1Oc1ncccc1N(C(=O)Nc1ccc(F)c(Cl)c1)C2` gave Tb PYK inh inactive.
`COc1cc2oc(=O)cc(-c3ccc(-c4ccc(O)cc4)cc3)c2c(OC)c1OC` gave RE007 growth inh inactive, Cycloheximide cs inactive, Tb PYK inh inactive, Giardia FBPA inh inactive and Shiga toxin inh inactive.
